Hits are enriched below; roughly 7.5% of the tested compounds scored in any of these assays.
Rab9 promoter act: activators of Rab9 promoter; Huh7 Rab9 promoter-luciferase reporter, luminescence, 24 h; Potency, µM (highest dose often 9.22 µM), for inactives: at the highest dose activation, negative = inhibition, most hits filed as activators; hit rate 2.8% among 320,000; AID 485297; note: % of control where 0% means no effect; nearly all actives have a fitted effect of over 60% in size
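Huh7 cells stably carrying a Rab9 promoter-luciferase reporter, 1500 cells per well in OP-MEM I with 10% FBS, treated with compound 24 hours at 37C. Luciferase activity read by luminescence after 10 minutes with Amplite reagent.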
ELG1 genotox: induces genotoxicity in HEK293T cells with luciferase-tagged ELG1; Potency, µM (series often up to 46 µM), for the others: at the highest dose activity change, positive = activation, most hits filed as activators; hit rate 1.3% among 330,000; AID 504466; HEK293T ELG1-luciferase reporter, luminescence, 16 h; note: % of control where 0% means no effect; nearly all actives have a fitted effect of over 60% in size
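HEK293T cells expressing luciferase-tagged ELG1 were exposed to compound or DMSO vehicle for 16 hr at 37 °C and 5% CO2. Luciferase activity was then measured with ONE-Glo after 30 min at room temperature.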
SMN2 splice enh: enhancers of SMN2 splice variant expression | HEK293 SMN2-luciferase splicing reporter, luminescence, 30-36 h | Potency, µM (doses to about 46.1 µM), for inactives: at the highest dose activity change, positive = activation, usual class: activators | hit rate 2.8% among 210,000 | AID 1458; note: % of control where 0% means no effect; nearly all actives have a fitted effect of over 55% in size
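HEK293 cells carry an SMN2 […]–luciferase reporter in which exon 7 inclusion puts luciferase in frame. Cells were plated 10-12 h before compound addition, then incubated 30-36 h at 37C. ONE-Glo luminescence was read; sodium butyrate at 4.5 mM final served as control.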
Luc counter: counter-screen: inhibitors of Kinase-Glo firefly luciferase; AID 1379; hit rate 0.28% among 200,000; Kinase-Glo luciferase, ATP luminescence, 8 min; Q27757; Potency, µM (doses to about 38.3 µM), inactives show at the top dose activity change, negative = inhibition, usual class: inhibitors; note: % is set by controls: 0 for no effect and ±100 for the full control effect; nearly all actives have a fitted effect of over 60% in size
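Luminescence was the read-out, taken after 8-minute incubation at ambient temperature. Luciferase turned over luciferin with 10 uM ATP in imidazole pH 7.2 buffer containing KCl, MgCl2, Tween 20 and BSA.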
FLuc counter: counter-screen for miR-21 project: firefly luciferase inhibitors or activators; purified FLuc, Km substrates, luminescence inhibition; Potency, µM (highest dose often 57.5 µM), inactives show at the highest dose activity change, negative = inhibition, hits mostly inhibitors; AID 588342; hit rate 6.9% among 360,000;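 note: plate controls were vehicle for no effect and reference inhibitor for full effect; nearly all actives have a fitted effect of over 55% in size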
Target sequence (P08659 whole entry, looked up): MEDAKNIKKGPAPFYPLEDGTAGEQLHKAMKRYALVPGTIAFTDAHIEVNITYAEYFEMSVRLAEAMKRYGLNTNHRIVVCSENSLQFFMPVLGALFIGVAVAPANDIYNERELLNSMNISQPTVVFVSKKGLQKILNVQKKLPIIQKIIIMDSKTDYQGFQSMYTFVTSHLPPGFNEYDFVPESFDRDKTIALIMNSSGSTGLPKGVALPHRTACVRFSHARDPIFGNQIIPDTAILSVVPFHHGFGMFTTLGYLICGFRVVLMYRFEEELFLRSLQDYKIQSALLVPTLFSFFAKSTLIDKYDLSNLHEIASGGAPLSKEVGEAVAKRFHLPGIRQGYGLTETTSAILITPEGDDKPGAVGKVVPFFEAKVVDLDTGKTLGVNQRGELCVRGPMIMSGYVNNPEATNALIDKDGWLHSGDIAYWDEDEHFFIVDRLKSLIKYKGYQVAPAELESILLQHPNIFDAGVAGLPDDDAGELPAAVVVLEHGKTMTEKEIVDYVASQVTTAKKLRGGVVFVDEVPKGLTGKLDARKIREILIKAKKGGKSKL
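Biochemical qHTS of compounds, final roughly 60 µM downward over six points, against 10 nM purified firefly luciferase using Km concentrations of substrates (10 uM D-luciferin, 10 uM ATP) in Tris acetate pH 7.5 buffer; luminescence output.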
NPC1 promoter act: activates the NPC1 promoter; Potency, µM (doses to about 9.22 µM), for inactives: top-dose activation, usual class: activators; hit rate 2.4% among 320,000; Huh7 NPC1 promoter luciferase reporter, 24 h; AID 485313; note: % of control where 0% means no effect; nearly all actives have a fitted effect of over 60% in size
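NPC1 promoter–luciferase Huh7 cells; 24 h compound; luminescence.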
The depositor's hits bear a star; u = inconclusive; x = not tested or not shown; [ ] = another dose, or the depositor's remark. Calls come from the whole dose curve; as a rule, active = well fitted curve in the direction sought with a large enough effect; inconclusive = small, poorly fitted or top-dose-only effect, or another doubt; inactive = no such curve, though single readings can be large; an effect the other way counts as inactive or inconclusive. Potency is the fitted concentration of half-maximal effect.

SMILES	Rab9 promoter act	ELG1 genotox	SMN2 splice enh	Luc counter	FLuc counter	NPC1 promoter act
CCC1CCc2c(sc(NC(=O)c3ccoc3C)c2C(N)=O)C1 (stereo not drawn)	21%	u	u	3%	6.7µM*	-3%
COc1cc(OC)c(NC(=O)c2ccccc2F)cc1Cl	14%	3%	13%	-1%	u	6%
O=C(Nc1ccc(Cl)cc1)Nc1ccon1	6%	3%	x	x	u	-22%
COC(=O)C1=C(O)/C(=C/c2cccc(OC)c2O)N=C1C	u	13%	x	x	15µM*	-4%
CC(C)c1ccc(C(=O)NN2C(=O)C3CCCCC3C2=O)cc1 (stereo not drawn)	3.2µM*	u	11µM*	0%	2.1µM*	3.5µM*
Cc1ccc(S(=O)(=O)N/N=C\c2ccc3c(c2)OCO3)cc1C	-3%	4%	x	x	-12%	1%
COc1ccccc1CN1CCN(C2CCN(C(=O)NC(C)C)CC2)C(=O)C1=O	x	x	x	x	1%	x
O=C(Nc1ccc(Cl)cc1F)C1CC1c1ccccc1 (stereo not drawn)	24%	13%	x	x	u	20%
CC(=O)Nc1c(C(=O)Nc2ccc3c(c2)OCO3)oc2ccccc12	2.5µM*	u	x	x	11µM*	2.8µM*
CCOC(=O)c1[nH]c(C)c(CCC(=O)N2CCN(c3cccc(C)c3C)CC2)c1C	x	x	x	x	7%	x
CCC(=O)N(C)/C=C1\Sc2ccccc2C1=O	9%	4%	4%	-13%	11µM*	-6%
COc1ccc(NC(=O)CSc2ncccc2C(=O)O)cc1OC	x	x	x	x	-10%	x
O=C(NCCN1CCCC1)c1ccc(-n2c(=O)c(=O)[nH]c3ccccc32)cc1	x	x	x	-3%	x	x
CCc1nn(CC(=O)NC(C)c2ccccc2)c(=O)c2cc3sccc3n12 (stereo not drawn)	x	x	1%	x	-1%	x
CC(=O)c1sc(NC(=O)c2ccccc2)nc1-c1ccccc1	1µM*	u	13µM*	-8%	9.5µM*	2µM*
COc1ccc(-n2cc(-c3ccccc3)c3c(Nc4ccc(OC)c(OC)c4)ncnc32)cc1	x	x	x	x	3%	x
COC(=O)c1ccc(N2OC3(C)C=CC2CC3)cc1 (stereo not drawn)	u	u	u	-3%	21µM*	30%
O=C(Nc1ccc2[nH]ncc2c1)c1ccccc1Cl	3.5µM*	u	x	x	9.5µM*	4µM*
CC(=O)NC(C)C(=O)OCC(=O)c1ccc(-c2ccccc2)cc1 (stereo not drawn)	-4%	11%	7%	3%	13µM*	-3%
CC(C(=O)O)c1ccc(N2Cc3ccccc3C2=O)cc1 (stereo not drawn)	0.32µM*	11%	1.3µM*	u	0.27µM*	0.089µM*
CCc1c(C(=O)N/N=C/c2cccs2)nnn1-c1nonc1N	15%	4%	x	x	12µM*	17%
Cc1ccc(NC(=O)CN2C(=O)COc3ccc(S(=O)(=O)N4CCOCC4)cc32)c(Cl)c1	x	x	x	x	-2%	x
Cc1ccc(NC(=O)CSc2nc(=O)n(CCN3CCOCC3)c3c2CCC3)cc1Cl	x	x	x	x	-9%	x
N[C@@H]1[C@@H]2[C@@H]3C[C@H]4N(CC[C@@]14C(=O)C(=O)O)CC3=CCO[C@@H]2CC(=O)O	x	x	-6%[9.22 µM]	1%[7.66 µM]	x	x
CCCCNC(=O)c1onc(CS(=O)(=O)c2ccccn2)c1C(=O)NCCCC	-8%	-1%	x	x	3%	-2%
SMILES	Rab9 promoter act	ELG1 genotox	SMN2 splice enh	Luc counter	FLuc counter	NPC1 promoter act
CCOC(=O)C1CCN(c2nc(-c3ccc(Br)cc3)cs2)CC1	x	x	x	x	-2%	x
OC12CC3C[C@H](C1)C(N1CCOCC1)[C@@H](C3)C2 (stereo partly drawn)	4%	-3%	x	x	4%	-2%
COc1cccc(C(=O)C2CN(c3ccccc3)CC2c2ccc(Cl)cc2)c1 (stereo not drawn)	-6%	-8%	-26%	-1%	19µM*	1%
COc1ccc(CCNC(=O)CSc2nnc(-c3ccc(C)cc3)c(-c3ccc(C)cc3)n2)cc1OC	x	x	x	x	-12%	x
CC(C)(C)c1csc(NC(=O)Cc2cccs2)n1	16%	6%	-25%	0%	15µM*	0%
C/C(=N\Nc1nnc(-c2ccccc2)c(-c2ccccc2)n1)c1cccc([N+](=O)[O-])c1	0%	21µM*	8%	-7%	13µM*	29%
C[C@@H]1[C@H](C)CC[C@@]2(C(=O)O)CC[C@]3(C)C(=CC[C@H]4[C@@]5(C)CC[C@@H](O)C(C)(C)[C@@H]5CC[C@@]43C)[C@@H]12	x	x	3%[20.6 µM]	-1%[17.1 µM]	x	x
CCCCOc1ccc(CNC(=O)c2cnc3sc(N4CCCCCC4)nn3c2=O)cc1	x	x	x	x	7%	x
Cc1cccc(C(=O)N2CCc3cc(CNC(=O)c4ccnn4C)ccc32)c1	x	x	x	x	1%	x
CCN(CC)CCCCCCCCOC(=O)c1cc(OC)c(OC)c(OC)c1	-16%[46.1 µM]	18µM*	22%	-2%	7%	-11%[46.1 µM]
COc1ccc2cc(CCNC(=O)c3ccco3)c(=O)[nH]c2c1	1.4µM*	10µM*	x	x	12µM*	1.6µM*
CC(C)(C)c1ccc(C(=O)n2cnc3ccccc32)cc1	2%	11%	x	x	3.4µM*	-1%
O=[N+]([O-])c1ccc(/C=N/Nc2ncc(-c3ccccc3)cn2)cc1	-3%	6%	0%	-1%	-2%	-3%
Oc1ccccc1-c1nc(/C=C/c2ccccc2Cl)nn1-c1ccccc1	x	x	2%	x	6µM*	x
O=C(Cn1cnc2sc(-c3ccccc3)cc2c1=O)N1CCOCC1	-2%	3%	24%	-1%	-11%	6%
Cc1ccccc1OCC(=O)Nc1cccc2nsnc12	0%	17%	29%	-4%	u	-2%
O=C(CSc1nc(-c2ccccc2)[nH]c1-c1ccccc1)Nc1ccc2c(c1)OCO2	x	x	24%	x	-14%	x
Cc1cc2ncc(-c3cccc(Cl)c3)cn2n1	u	9%	u	-5%	u	u
COC(=O)c1cc(-c2ccc(Br)cc2)on1	1%	1%	-2%	1%	8.5µM*	-1%
O=S(=O)(O)c1ccc2c(N=Nc3cccc4ccccc34)c(O)c(S(=O)(=O)O)cc2c1	x	x	-28%[9.22 µM]	-17%[7.66 µM]	x	x
O=C(c1ccco1)N1CCC2(CC1)CCN(c1ccccn1)CC2	x	x	-33%	-1%	x	x
CC(=O)Nc1ccc(Cc2ccc3[nH]c(=O)cc(C)c3c2)cc1	-1%	21µM*	8%[9.22 µM]	1%[7.66 µM]	3%	-3%
COc1ccc(-c2ccc(SCC(=O)N3CCOCC3)nn2)cc1OC	4%	u	-22%	-9%	15µM*	22%
NC(=O)c1ccc(C[C@H](C(=O)O)N2C(=O)c3ccc(C(=O)O)cc3C2=O)cc1	2%	x	x	x	8%	-5%
CCCN(CC(=O)Nc1ccccc1C)C(=O)CCCc1c[nH]c2ccccc12	-3%	-3%	x	x	-4%	3%
Cc1ccccc1C(=O)Nc1nnc(SCC(=O)NC2CC2)s1	2.2µM*	u	x	x	8.5µM*	2.5µM*
CN=c1scc(-c2ccc(F)cc2)n1/N=C/c1ccc(O)c(O)c1	15%	-7%	u	-19%	0.67µM*	-44%
Cc1nc2nc(-c3ccccc3)cn2nc1C	x	x	8.9µM*	10µM*	2.4µM*	x
